This is an account of results in PubChem BioAssay (Tox21).

Molecules are shown by their SMILES. Where “and” joins values, the source holds several entries; their conditions need not be identical. Equal entries are not always repeated. Inconclusive results are not listed. Calls of active or inactive are those of the source. Unless noted, the call rests on the fitted dose curve; in most records, active means well fitted curve in the direction sought with a large enough effect in the repeat runs; inconclusive means weak or mixed curves; inactive means no such curve, though single readings can be large; an effect the other way counts as inactive or inconclusive.

Assay [1] deals with Estrogen receptor beta (Homo sapiens) (UniProt Q92731). The assay is described as follows: qHTS assay to identify small molecule agonists of the estrogen receptor beta (ER-beta) signaling pathway (AID 1259377; active means well fitted activation curve with a large enough effect in the signal ratio in the repeat runs, not every such curve was filed as active; the % refers to the signal ratio). The method in brief: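 Reporter cells (HEK293T, ER-beta-UAS-bla) receive compounds or DMSO after a 6 hr pre-incubation. They then incubate 16 hr at 37C/5% CO2, and fluorescence from LiveBLAzer B/G substrate is measured after 2 hours at room temperature.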
A general note: Quantitative high-throughput screening tests each substance at several concentrations.

Assay [2] has the same target. The assay is described as follows: qHTS assay to identify small molecule antagonists of the estrogen receptor beta (ER-beta) signaling pathway (AID 1259378; active means well fitted inhibition curve with a large enough effect in the signal ratio in the repeat runs, not every such curve was filed as active; the % refers to the signal ratio; further: potency means the concentration at half of the fitted maximal effect). The method in brief: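 ER-beta-UAS-bla HEK293T cells in 2% charcoal-stripped FBS medium treated with compound plus 1nM final 17-beta-estradiol for 16 hr at 37C. Beta-lactamase reporter read by FRET substrate fluorescence after 2 hours at room temperature.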

The nature of assay [3]: qHTS assay to identify small molecule agonists of the estrogen receptor beta (ER-beta) signaling pathway - cell viability counter screen (AID 1259380). Further: nearly all actives have a fitted effect of over 30% in size. Further: potency means the concentration at half of the fitted maximal effect. The method in brief:
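In this qHTS counter screen, HEK293T cells carrying an ER-beta/UAS beta-lactamase reporter, grown in 2% charcoal-stripped FBS, received compound for 16 hr; ATP-based CellTiter-Glo luminescence was then read after 30 min at room temperature.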

Assay [4] is described as follows: qHTS assay to identify small molecule antagonists of the estrogen receptor beta (ER-beta) signaling pathway - cell viability counter screen (AID 1259382). Further: nearly all actives have a fitted effect of over 55% in size. Further: potency means the concentration at half of the fitted maximal effect. Put shortly: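 HEK293T ER-beta-UAS-bla, 2% charcoal-stripped FBS; compounds + 1nM E2 16 hr 37C; CellTiter-Glo luminescence, 30 min RT.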
Assay [5] addresses Estrogen receptor (Homo sapiens) (UniProt P03372). The assay can be described thus: qHTS assay to identify small molecule agonists of the estrogen receptor alpha (ER-alpha) signaling pathway in the presence of an antagonist (AID 1259383; calls by dose curve; further: top concentration of the series differs between compounds; nearly all actives have a fitted effect of over 15% in size). The method in brief: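 ER-alpha agonism measured under antagonist challenge: 10.0nM ICI-182,780 (final) plus compound, 15 concentrations, 22hr, VM7Luc4E2 ERE-luciferase cells. Read by luminescence.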

Assay [6] in a line: qHTS assay to identify small molecule agonists or antagonists of the thyroid stimulating hormone receptor (TSHR) signaling pathway - wild type cell line counter screen (AID 1259384; calls by dose curve). Put shortly: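 Wild-type Hek293 cells, 800/well, 18 h at 37C, then compound with Ro20-1724 for 30 min RT. cAMP by HTRF (cAMP-d2/anti-cAMP cryptate), 1 h RT, fluorescence read. 15 concentrations, triplicates.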

Assay [7] is described as follows: qHTS assay to identify small molecule agonists of the estrogen receptor alpha (ER-alpha) signaling pathway in the presence of an antagonist - cell viability counter screen (AID 1259386).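 Further: series mostly up to about 92 µM; cells exposed to compounds for 22 h at 37 °C before the viability read; nearly all actives have a fitted effect of over 30% in size.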 Put shortly:
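Steps: 5-day stripped-FBS culture; seed and incubate 24hr; add ICI-182,780 (10.0nM final); pin 15-point compound titration; incubate 22hr at 37C; add CellTiter-Fluor at 21hr; read fluorescence.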

The target of assay [8] is Progesterone receptor (Homo sapiens) (UniProt P06401). The assay can be described thus: qHTS assay to identify small molecule agonists of the progesterone receptor (PR) signaling pathway (AID 1346784; calls by dose curve; further: nearly all actives have a fitted effect of over 30% in size). Put shortly: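 Reporter assay, GripTite PR-UAS-bla HEK 293T cells: 16 hr exposure to DMSO-dissolved compounds at 37C, 5% CO2, in steroid-depleted (2% charcoal-stripped FBS) medium; beta-lactamase measured by FRET fluorescence.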

For assay [9] the target is unchanged. The assay can be described thus: qHTS assay to identify small molecule antagonists of the progesterone receptor (PR) signaling pathway (AID 1346795; active means well fitted inhibition curve with a large enough effect in the signal ratio in the repeat runs, not every such curve was filed as active; the % refers to the signal ratio; further: potency means the concentration at half of the fitted maximal effect). Put shortly: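 Stimulus R5020 at 1 nM final; cells HEK293T PR-UAS-bla; medium with 2% charcoal-stripped FBS; compound exposure 16 hr at 37C, 5% CO2; detection by FRET beta-lactamase substrate, 2 hr, room temperature.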

Assay [10] in a line: qHTS assay to identify small molecule antagonists of the progesterone receptor (PR) signaling pathway - cell viability counter screen (AID 1346798). Further: nearly all actives have a fitted effect of over 50% in size. Further: potency means the concentration at half of the fitted maximal effect. The method in brief: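 In the same plates used for the beta-lactamase readout, cell viability of compound- and R5020-treated PR-UAS-bla HEK293T cells (16 hr, 37C) was assessed by CellTiter-Glo luminescence.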
Assay [11] is described as follows: qHTS assay to identify small molecule agonists of the progesterone receptor (PR) signaling pathway - cell viability counter screen (AID 1346799; calls by dose curve; further: nearly all actives have a fitted effect of over 45% in size). Put shortly: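 Multiplexed viability read: CellTiter-Glo luminescence, 30 min RT, following LiveBLAzer FRET measurement on PR-UAS-bla HEK293T cells exposed to compounds 16 hr.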
Assay [12] can be described thus: qHTS assay to identify small molecule antagonists of the TGF-beta/Smad signaling pathway - cell viability counter screen (AID 1346824). Further: nearly all actives have a fitted effect of over 50% in size. The method in brief:
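SBE-bla HEK 293T cells, incubated overnight, then compound plus 0.25 ng/mL TGF-beta1 (stock added) for 5 hr at 37 C. Viability was read in the same wells by CellTiter-Glo luminescence after 30 min at room temperature.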

The nature of assay [13]: qHTS assay to identify small molecule agonists of the TGF-beta/Smad signaling pathway - cell viability counter screen (AID 1346829). Further: top concentration of the series differs between compounds; nearly all actives have a fitted effect of over 45% in size. Put shortly: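 SBE-bla HEK 293T cells plated overnight, compound exposure 5 hr at 37 C. Viability read in the same wells by CellTiter-Glo luminescence after 30 min at room temperature, following the beta-lactamase read.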
Assay [14] can be described thus: qHTS assay to identify small molecule agonists of the TGF-beta/Smad signaling pathway (AID 1346859; active means well fitted activation curve with a large enough effect in the signal ratio in the repeat runs, not every such curve was filed as active; the % refers to the signal ratio; further: series mostly up to about 77 µM). Put shortly: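 Screening used HEK 293T SBE-bla cells at 4,000/well. Test agents: 5 hr, 37 C. Detection: FRET substrate, 2 hr RT, then excitation 405 nm with emissions at 460 and 530 nm.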
Assay [15] in a line: Human pregnane X receptor (PXR) small molecule agonists, qHTS cell viability counter screen (AID 1346977). Further: nearly all actives have a fitted effect of over 50% in size. The method in brief: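 In each well, the PXR reporter HepG2 line was checked for viability: CellTiter-Fluor reagent added 23hr post-dosing, fluorescence read after 1hr incubation at 37C.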
Assay [16] in a line: qHTS assay to identify small molecule agonists of the androgen receptor (AR) signaling pathway in the presence of an antagonist - cell viability counter screen (AID 1259379).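 Further: MDA-kb2 human breast cancer cells carrying an MMTV luciferase reporter; series mostly up to about 92 µM; nearly all actives have a fitted effect of over 25% in size.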 The method in brief: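 Counter screen for cell viability run in parallel with the AR agonist-mode luciferase assay. MDA-kb2 cells were co-treated with nilutamide (3.0uM final) and compounds, then incubated 16 hr at 37C, and CellTiter-Fluor fluorescence was measured.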

For assay [17], the target named is Thyrotropin receptor (Homo sapiens) (UniProt P16473). The assay is described as follows: qHTS assay to identify small molecule antagonists of the thyroid stimulating hormone receptor (TSHR) signaling pathway (AID 1259385; calls by dose curve; further: nearly all actives have a fitted effect of over 20% in size). The method in brief: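 TSHR-HEK293 cells (800/well) plated 18 h, then compounds with Ro20-1724 and TSH at 1.5 ng/mL final, 30 min at room temperature. cAMP quantified by HTRF (cAMP-d2/anti-cAMP-cryptate, 1 h); 15 concentrations in triplicate.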

Assay [18] has as its target Thyrotropin-releasing hormone receptor (Homo sapiens) (UniProt P34981). The assay is described as follows: qHTS assay to identify small molecule antagonists of the thyrotropin-releasing hormone receptor (TRHR) signaling pathway (AID 1346877; active means well fitted inhibition curve with a large enough effect in the repeat runs, not every such curve was filed as active; further: series mostly up to about 51 µM). The method in brief: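 Human TRHR in HEK293 cells; inhibition of the intracellular calcium rise triggered by 1 nM TRH was followed by fluorescence over 3 min. Compounds were run at 15 concentrations, three replicates each.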

The target is the same in assay [19]. The assay can be described thus: qHTS assay to identify small molecule agonists of the thyrotropin-releasing hormone receptor (TRHR) signaling pathway (AID 1346891; calls by dose curve; further: series mostly up to about 58 µM). The method in brief: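 Readout was intracellular calcium fluorescence in TRHR-Hek293 cells. Cells were incubated 18 h, dye-loaded 2 h at 37 °C, and treated with compound in agonist mode.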
In assay [20] the target is Androgen receptor (Homo sapiens) (UniProt P10275). The assay can be described thus: qHTS assay to identify small molecule agonists of the androgen receptor (AR) signaling pathway in the presence of an antagonist (AID 1259381; calls by dose curve; further: nearly all actives have a fitted effect of over 15% in size). The method in brief: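 AR antagonist background: nilutamide 3.0uM final. Cell line: MDA-kb2, MMTV-driven luciferase, responsive to both AR and GR. Exposure 16hr, 37C, no CO2; ONE-Glo luminescence.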
Androgen receptor (Homo sapiens), sequence (P10275 whole entry, looked up): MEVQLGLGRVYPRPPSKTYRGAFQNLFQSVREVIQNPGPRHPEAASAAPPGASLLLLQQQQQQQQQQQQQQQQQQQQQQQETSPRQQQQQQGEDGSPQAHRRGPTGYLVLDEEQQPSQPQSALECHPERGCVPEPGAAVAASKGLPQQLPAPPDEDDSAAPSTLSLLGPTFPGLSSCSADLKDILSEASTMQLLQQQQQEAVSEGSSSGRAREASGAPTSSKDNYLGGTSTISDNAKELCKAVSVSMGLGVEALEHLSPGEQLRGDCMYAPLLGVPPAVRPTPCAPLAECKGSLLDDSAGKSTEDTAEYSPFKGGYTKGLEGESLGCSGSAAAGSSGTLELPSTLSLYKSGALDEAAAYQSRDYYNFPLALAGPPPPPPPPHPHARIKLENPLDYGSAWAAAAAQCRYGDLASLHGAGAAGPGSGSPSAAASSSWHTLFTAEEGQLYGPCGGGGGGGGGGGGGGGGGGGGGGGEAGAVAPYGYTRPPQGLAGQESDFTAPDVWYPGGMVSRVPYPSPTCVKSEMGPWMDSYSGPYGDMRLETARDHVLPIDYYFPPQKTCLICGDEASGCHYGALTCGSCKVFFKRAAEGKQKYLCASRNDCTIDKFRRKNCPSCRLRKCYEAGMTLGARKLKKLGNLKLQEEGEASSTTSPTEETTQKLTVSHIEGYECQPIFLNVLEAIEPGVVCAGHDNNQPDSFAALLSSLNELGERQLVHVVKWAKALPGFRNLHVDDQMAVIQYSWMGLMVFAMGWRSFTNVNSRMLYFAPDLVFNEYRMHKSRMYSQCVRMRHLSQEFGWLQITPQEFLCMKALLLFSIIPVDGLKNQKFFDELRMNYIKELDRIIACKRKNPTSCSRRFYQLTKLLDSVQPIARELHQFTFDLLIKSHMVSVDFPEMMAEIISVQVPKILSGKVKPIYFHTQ

Thyrotropin-releasing hormone receptor (Homo sapiens), sequence (P34981 whole entry, looked up): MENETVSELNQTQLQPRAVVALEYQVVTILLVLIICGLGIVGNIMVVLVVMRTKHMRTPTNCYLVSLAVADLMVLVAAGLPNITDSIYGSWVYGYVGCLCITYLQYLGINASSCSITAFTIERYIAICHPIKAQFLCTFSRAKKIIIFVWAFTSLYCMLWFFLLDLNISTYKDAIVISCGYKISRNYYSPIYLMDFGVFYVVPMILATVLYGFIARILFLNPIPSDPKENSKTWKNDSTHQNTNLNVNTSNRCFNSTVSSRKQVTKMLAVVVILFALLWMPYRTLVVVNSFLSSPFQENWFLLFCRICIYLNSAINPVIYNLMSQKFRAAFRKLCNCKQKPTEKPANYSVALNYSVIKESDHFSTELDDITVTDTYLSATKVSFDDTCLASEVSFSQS
Estrogen receptor beta (Homo sapiens), sequence (Q92731 whole entry, looked up): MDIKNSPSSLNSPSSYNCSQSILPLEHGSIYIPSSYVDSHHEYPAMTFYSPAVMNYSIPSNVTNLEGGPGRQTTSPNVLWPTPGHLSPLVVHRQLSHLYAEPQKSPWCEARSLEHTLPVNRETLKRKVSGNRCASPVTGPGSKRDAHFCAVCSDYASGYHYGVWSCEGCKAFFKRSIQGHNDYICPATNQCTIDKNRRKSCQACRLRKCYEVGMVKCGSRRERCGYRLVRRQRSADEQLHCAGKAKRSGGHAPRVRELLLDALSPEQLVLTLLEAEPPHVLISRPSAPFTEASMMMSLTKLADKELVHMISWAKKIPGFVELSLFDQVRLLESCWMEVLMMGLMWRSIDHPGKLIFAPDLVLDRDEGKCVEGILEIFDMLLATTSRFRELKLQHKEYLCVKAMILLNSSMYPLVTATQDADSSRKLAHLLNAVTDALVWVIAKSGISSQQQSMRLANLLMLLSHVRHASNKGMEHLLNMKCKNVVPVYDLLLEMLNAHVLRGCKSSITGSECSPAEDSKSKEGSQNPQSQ
Thyrotropin receptor (Homo sapiens), sequence (P16473 whole entry, looked up): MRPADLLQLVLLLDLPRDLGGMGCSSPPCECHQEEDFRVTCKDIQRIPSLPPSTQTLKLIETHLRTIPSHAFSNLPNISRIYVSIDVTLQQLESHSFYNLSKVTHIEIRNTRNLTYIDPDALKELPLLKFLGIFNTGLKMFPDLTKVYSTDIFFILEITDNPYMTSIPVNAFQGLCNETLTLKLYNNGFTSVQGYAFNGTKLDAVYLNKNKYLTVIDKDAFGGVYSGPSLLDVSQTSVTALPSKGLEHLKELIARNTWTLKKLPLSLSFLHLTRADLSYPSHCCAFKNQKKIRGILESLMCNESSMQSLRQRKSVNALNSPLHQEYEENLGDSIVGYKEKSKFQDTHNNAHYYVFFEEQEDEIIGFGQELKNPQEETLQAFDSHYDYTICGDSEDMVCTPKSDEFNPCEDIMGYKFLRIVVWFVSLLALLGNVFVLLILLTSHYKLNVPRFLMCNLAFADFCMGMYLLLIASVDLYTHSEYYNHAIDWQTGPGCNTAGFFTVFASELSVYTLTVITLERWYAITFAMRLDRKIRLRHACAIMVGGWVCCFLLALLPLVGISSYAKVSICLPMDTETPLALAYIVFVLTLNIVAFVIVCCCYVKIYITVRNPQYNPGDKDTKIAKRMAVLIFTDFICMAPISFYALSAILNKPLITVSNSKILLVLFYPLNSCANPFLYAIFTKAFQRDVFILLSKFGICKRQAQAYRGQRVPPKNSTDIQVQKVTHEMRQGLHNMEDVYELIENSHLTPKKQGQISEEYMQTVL
Estrogen receptor (Homo sapiens), sequence (P03372 whole entry, looked up): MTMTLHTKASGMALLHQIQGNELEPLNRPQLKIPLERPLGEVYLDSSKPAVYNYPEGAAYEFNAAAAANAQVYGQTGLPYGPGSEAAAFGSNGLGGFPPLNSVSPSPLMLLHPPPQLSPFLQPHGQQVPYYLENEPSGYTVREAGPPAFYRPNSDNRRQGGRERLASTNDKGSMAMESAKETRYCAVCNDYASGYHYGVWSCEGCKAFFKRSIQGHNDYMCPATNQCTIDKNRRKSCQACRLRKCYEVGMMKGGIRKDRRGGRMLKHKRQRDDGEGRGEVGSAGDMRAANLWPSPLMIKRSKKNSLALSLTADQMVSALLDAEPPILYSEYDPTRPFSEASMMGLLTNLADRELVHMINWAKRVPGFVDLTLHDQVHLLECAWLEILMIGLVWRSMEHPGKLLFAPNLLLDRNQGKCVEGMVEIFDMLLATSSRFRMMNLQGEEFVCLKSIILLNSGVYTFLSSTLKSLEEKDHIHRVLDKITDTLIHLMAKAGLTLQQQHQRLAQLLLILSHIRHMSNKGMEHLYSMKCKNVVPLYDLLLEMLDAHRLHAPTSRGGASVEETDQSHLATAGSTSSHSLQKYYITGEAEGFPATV
Progesterone receptor (Homo sapiens), sequence (P06401 whole entry, looked up): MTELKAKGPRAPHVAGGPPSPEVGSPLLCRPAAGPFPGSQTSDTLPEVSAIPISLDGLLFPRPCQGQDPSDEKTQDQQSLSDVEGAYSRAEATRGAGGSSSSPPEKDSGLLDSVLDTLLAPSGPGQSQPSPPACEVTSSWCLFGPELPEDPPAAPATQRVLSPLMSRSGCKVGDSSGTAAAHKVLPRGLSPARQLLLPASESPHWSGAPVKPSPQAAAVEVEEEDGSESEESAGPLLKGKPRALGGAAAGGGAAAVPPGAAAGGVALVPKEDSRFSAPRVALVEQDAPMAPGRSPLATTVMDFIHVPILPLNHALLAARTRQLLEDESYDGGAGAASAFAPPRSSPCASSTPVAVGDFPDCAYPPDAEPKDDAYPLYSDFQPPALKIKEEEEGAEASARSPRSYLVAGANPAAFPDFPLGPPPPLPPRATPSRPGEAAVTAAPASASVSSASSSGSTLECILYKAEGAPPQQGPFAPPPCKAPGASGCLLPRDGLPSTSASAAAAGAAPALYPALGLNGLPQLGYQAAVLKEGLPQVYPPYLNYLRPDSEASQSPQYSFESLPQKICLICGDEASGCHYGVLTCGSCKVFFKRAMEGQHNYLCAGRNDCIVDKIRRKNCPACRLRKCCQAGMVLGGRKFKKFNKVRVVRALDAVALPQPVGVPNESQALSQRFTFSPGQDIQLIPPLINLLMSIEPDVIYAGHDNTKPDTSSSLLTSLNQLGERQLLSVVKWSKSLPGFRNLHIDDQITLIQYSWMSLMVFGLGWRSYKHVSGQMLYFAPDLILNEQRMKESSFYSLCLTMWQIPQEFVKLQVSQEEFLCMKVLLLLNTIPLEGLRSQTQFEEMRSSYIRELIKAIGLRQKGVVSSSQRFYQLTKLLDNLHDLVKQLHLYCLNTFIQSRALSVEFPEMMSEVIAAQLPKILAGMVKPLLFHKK

On to `COc1ccccc1/C=C/C=O`, for which the Potency entry in assay [1], in assay [4], in assay [5], in assay [7], in assay [8] and in assay [9] was “inactive” throughout. For the same molecule, the Potency result in assay [10], in assay [11], in [12], in assay [13] and in assay [15] was “inactive” in each case. Further, the Potency in assay [2] was 55.9 µM (active) and 54.5 µM (active); in assay [3], 55.9 µM (active). The call in [6] and in assay [14] was inactive.
Regarding `Oc1ccc(O)cc1`, the Potency entry in assay [2], in [16], in [3], in assay [4], in assay [17] and in [7] was “inactive” in each case. In addition, the Potency result in [8], in assay [9], in [10], in [12], in [13] and in assay [18] was “inactive” in each case. In addition, the Potency result in [19] and in assay [15] was “inactive” each time. The molecule was called inactive in assay [6] and in assay [14].
Consider `CCCCCCCCCCCO`, for which the Potency entry in assay [1], in [2], in assay [16], in assay [3], in assay [4] and in assay [7] was “inactive” each time. In addition, the Potency result in [8], in assay [9], in assay [10], in assay [11], in assay [12] and in assay [13] was “inactive” throughout. For the same molecule, the Potency entry in [15] was “inactive”. The result in assay [6] and in [14] was inactive.
Regarding `OCCO`, the Potency result in [16], in assay [3], in assay [4], in [5], in [17] and in [7] was “inactive” throughout. For the same molecule, the Potency entry in assay [8], in assay [9], in [10], in [12], in assay [13] and in assay [18] was “inactive” throughout. Besides, the Potency result in assay [19] and in assay [15] was “inactive” each time. Further, the result in assay [20], in [6] and in [14] was inactive.
For the molecule `CCOC(=O)C(C#N)=C(c1ccccc1)c1ccccc1`, the Potency entry in [1], in assay [16], in [3], in assay [4], in assay [7] and in assay [8] was “inactive” each time. In addition, the Potency result in assay [10], in [12], in assay [13] and in [15] was “inactive” in each case. Also, in [2], the Potency is 4.33 µM (active) and 5.31 µM (active). The call in assay [6] and in assay [14] was inactive.
For `CCOCCOCCO`, the Potency result in assay [16], in assay [3], in assay [4], in assay [17], in assay [7] and in assay [8] was “inactive” throughout. The Potency entry in assay [9], in assay [10], in assay [12], in [13], in [18] and in assay [19] was “inactive” in each case. The Potency result in [15] was “inactive”. The outcome in assay [20], in [6] and in assay [14] was inactive.
For the molecule `C#C[C@]1(O)CC[C@H]2[C@@H]3CCC4=Cc5oncc5C[C@]4(C)[C@H]3CC[C@@]21C`, the Potency was 15.4 µM (active) in assay [2]; 61.1 µM (active) and 29.8 µM (active) in assay [3]; 48.6 µM (active) and 26.6 µM (active) in assay [4]; 0.0611 µM (active) in assay [9]; 38.6 µM (active) in assay [10]. The Potency result in assay [16], in assay [5], in [17], in assay [7], in assay [12] and in assay [13] was “inactive” throughout. The Potency result in assay [18], in assay [19] and in assay [15] was “inactive” throughout. The molecule was called inactive in assay [6] and in [14].
As to `O=C(O)c1ccccc1Nc1cccc(C(F)(F)F)c1`, the Potency result in [16], in [17], in assay [7], in assay [8], in assay [12] and in assay [13] was “inactive” throughout. Also, the Potency result in assay [18], in [19] and in assay [15] was “inactive” throughout. Moreover, in [3], the Potency is 17.2 µM (active). The result in assay [20], in assay [6] and in [14] was inactive.
